Measurements taken from the supplement of paper PMC13380429.

Tested on: Vero E6 infected with SARS-CoV-2
Assay: inhibition of SARS-CoV-2 cytopathic effect; higher = more antiviral protection, active = above 15
Conditions: 48 h

Measured: inhibition of SARS-CoV-2 cytopathic effect

COCCOc1cnc2ccn([C@H](C)c3nnc4c(F)cc(-c5cnn(C)c5)cn34)c(=O)c2c1
inactive: 1 nM -0.43% | 8.33 nM -1.31% | 100 nM 0.19% | 833.33 nM -0.75% | 10000 nM -0.37%

CN1C[C@H](CNC(=O)OCc2ccccc2)C[C@@H]2c3cccc4c3c(cn4C)C[C@H]21 [metergoline]
inactive: 1 nM -10.3% | 8.33 nM -6.82% | 100 nM -4.21% | 833.33 nM -6.12% | 10000 nM -2.89%

O=P(O)(O)C(O)(Cc1cccnc1)P(=O)(O)O [risedronate]
inactive: 1 nM -0.54% | 8.33 nM -1.25% | 100 nM -0.67% | 833.33 nM 3.13% | 10000 nM 1.96%

CN1C(=O)N(C)C2C1N(C)C(=O)N2C (stereo not given) [mebicar]
inactive: 1 nM -5.8% | 8.33 nM -1.8% | 100 nM -3.06% | 833.33 nM -1.23% | 10000 nM -2.18%

CCCNC(=O)N1N=C(c2ccc(N)cc2)c2cc3c(cc2C1C)OCO3 (stereo not given)
inactive: 1 nM -4.65% | 8.33 nM -0.41% | 100 nM 1.6% | 833.33 nM 0.9% | 10000 nM 4.48%

CO[C@@H]1[C@H](N(C)C(=O)c2ccccc2)C[C@H]2O[C@]1(C)n1c3ccccc3c3c4c(c5c6ccccc6n2c5c31)C(=O)NC4 [midostaurin]
inactive: 1 nM -10.1% | 8.33 nM -8.56% | 100 nM -8.88% | 833.33 nM -23.9% | 10000 nM -31.5%

Nc1nc2c(c(N3CCNCC3)n1)CCC1=C2[C@@H]2CCCC[C@@H]2O1
inactive: 1 nM 1.61% | 8.33 nM 0.48% | 100 nM 1.56% | 833.33 nM 2.05% | 10000 nM -2.01%

CCOC(=O)[C@H](CCc1ccccc1)N[C@@H](C)C(=O)N1[C@H](C(=O)O)C[C@@H]2CCC[C@@H]21 [ramipril]
inactive: 1 nM -0.55% | 8.33 nM -0.01% | 100 nM -0.53% | 833.33 nM 5.34% | 10000 nM -2.38%
